Measurements as given in PubChem BioAssay.
Activity calls are given as the source filed them.

Columns and labels:
[1] = E. coli DRC41 culture turbidity changes, primary screen, E. coli filamentation inducer project, strain DRC41, OD650, 48 h (AID 1152);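 further: E. coli MC1000 strain DRC41 lacking acrAB efflux pump and sulA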; conditions: E. coli DRC41 (acrAB sulA), higher = more signal, called active from +8 up or from −8 down
[2] = small-molecule binders of probe aLefty1, primary screen, biochemical, small-molecule microarray, 635/667 nm fluorescence (AID 1153); conditions: higher = more signal;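 further: score merges spot fluorescence with signal-to-noise ratio from the scanned slide images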
[3] = PSAC antagonists in infected red cells, primary screen, cell-based, P. falciparum Indochina, OD700, 1 h (AID 1154); conditions: P. falciparum Indochina infected RBC osmotic lysis, higher = more signal, called active from +8 up or from −8 down
[4] = PSAC antagonists in infected red cells, primary screen, cell-based, P. falciparum Indochina, OD700, 2 h (AID 1155);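 further: lysis reports solute entry through the parasite surface anion channel PSAC; channel blockers reduce lysis of infected cells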; conditions: P. falciparum Indochina infected erythrocytes, osmotic lysis OD700; higher = more signal, called active from +8 up or from −8 down
[5] = osmotic lysis modulators in infected erythrocytes, primary screen, PSAC antagonist project, cell-based, P. falciparum Indochina, OD700, 3 h (AID 1156); conditions: higher = more signal, called active from +8 up or from −8 down
[6] = PSAC antagonists in infected red cells, primary screen, cell-based, P. falciparum Indochina, OD700, 18 h (AID 1157); conditions: P. falciparum Indochina infected erythrocytes, osmotic lysis OD700, 18 h; higher = more signal, called active from +8 up or from −8 down
[7] = modulators of S6 phosphorylation in cells, primary screen, cell-based, A549, cytoblot, luminescence, serum-stimulated (AID 1158); conditions: A549 phospho-S6 cytoblot, 5 h, higher = more signal;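 further: serum-stimulated A549 lung adenocarcinoma cells; signal is phosphorylated S6 detected by cytoblot immunostaining with HRP secondary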
[8] = molecular target: NADPH oxidase 2 (Homo sapiens) (UniProt P04839); experiment: NOX2-dependent H2O2 signal modulators, primary screen, NOX inhibitor project, cell-based, HEK293-NOX2, PMA-stimulated, Amplex Red fluorescence (AID 1159); conditions: 45 min, higher = more signal, called active from +8 up or from −8 down; further: test concentration not given here
[9] = molecular target: NADPH oxidase 4 (Homo sapiens) (UniProt Q9NPH5); experiment: NOX4-dependent H2O2 signal modulators, primary screen, NOX inhibitor project, cell-based, HEK293-NOX4, tetracycline-induced, Amplex Red fluorescence (AID 1160); conditions: 45 min, higher = more signal, called active from +8 up or from −8 down
[10] = molecular target: NADPH oxidase 5 (Homo sapiens) (UniProt Q96PH1); experiment: NOX5-dependent H2O2 signal modulators, primary screen, NOX inhibitor project, cell-based, HEK293-NOX5, Amplex Red fluorescence (AID 1161); conditions: HEK293-NOX5, ionomycin, 45 min, higher = more signal
Sequence of NADPH oxidase 5 (Homo sapiens) (Q96PH1 whole entry, looked up): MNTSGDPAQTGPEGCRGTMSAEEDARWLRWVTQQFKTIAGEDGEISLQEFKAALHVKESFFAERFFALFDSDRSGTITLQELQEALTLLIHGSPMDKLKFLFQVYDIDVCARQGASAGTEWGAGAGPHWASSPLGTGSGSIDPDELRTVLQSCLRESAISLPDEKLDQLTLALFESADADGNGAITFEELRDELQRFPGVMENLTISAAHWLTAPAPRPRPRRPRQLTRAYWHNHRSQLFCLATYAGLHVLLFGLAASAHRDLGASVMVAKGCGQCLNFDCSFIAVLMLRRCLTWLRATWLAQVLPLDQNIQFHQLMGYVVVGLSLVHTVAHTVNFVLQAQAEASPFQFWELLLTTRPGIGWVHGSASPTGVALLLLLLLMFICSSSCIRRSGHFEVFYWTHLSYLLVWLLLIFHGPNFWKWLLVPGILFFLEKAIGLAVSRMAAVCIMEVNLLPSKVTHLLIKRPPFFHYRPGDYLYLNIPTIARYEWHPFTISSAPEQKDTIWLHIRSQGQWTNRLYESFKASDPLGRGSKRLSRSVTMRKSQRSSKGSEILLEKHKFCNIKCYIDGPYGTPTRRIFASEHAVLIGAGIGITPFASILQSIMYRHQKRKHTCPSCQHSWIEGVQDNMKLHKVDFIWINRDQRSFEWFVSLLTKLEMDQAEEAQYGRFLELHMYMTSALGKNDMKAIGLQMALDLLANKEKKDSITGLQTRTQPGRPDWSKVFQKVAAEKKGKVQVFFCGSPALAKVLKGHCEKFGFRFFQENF

Sequence of NADPH oxidase 4 (Homo sapiens) (Q9NPH5 whole entry, looked up): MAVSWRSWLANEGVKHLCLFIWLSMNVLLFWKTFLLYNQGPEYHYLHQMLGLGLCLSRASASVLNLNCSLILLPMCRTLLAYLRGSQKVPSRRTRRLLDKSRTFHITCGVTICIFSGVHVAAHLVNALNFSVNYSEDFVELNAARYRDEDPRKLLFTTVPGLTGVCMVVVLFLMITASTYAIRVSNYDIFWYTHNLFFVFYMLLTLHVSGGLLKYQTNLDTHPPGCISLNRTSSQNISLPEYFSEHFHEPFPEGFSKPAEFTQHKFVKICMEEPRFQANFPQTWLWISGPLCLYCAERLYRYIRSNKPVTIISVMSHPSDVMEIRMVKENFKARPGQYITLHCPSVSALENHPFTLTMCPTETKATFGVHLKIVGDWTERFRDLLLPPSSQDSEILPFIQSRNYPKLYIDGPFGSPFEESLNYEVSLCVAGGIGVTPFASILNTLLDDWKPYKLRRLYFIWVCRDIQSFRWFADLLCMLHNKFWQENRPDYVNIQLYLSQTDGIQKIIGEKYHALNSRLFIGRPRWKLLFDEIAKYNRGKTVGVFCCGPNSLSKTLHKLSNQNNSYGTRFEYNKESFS
Sequence of NADPH oxidase 2 (Homo sapiens) (P04839 whole entry, looked up): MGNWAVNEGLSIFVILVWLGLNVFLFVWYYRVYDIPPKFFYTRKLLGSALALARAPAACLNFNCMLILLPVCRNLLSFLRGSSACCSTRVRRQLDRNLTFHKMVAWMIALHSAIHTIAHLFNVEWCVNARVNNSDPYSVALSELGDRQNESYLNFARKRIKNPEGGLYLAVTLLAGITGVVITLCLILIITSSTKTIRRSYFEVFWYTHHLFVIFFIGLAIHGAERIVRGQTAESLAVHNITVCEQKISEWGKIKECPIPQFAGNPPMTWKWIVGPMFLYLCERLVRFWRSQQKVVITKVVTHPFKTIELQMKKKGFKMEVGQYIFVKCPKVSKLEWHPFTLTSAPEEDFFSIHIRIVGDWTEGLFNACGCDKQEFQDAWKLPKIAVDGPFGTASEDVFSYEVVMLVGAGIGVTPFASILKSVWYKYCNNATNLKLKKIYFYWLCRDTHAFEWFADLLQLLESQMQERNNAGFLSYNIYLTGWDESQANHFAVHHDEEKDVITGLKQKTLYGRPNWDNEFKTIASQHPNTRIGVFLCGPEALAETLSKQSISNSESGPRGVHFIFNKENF

Structure (SMILES)	z-score [1]	composite z-score [2]	z-score [3]	z-score [4]	z-score [5]	z-score [6]	z-score [7]	z-score [8]	z-score [9]	z-score [10]
Cc1ccc(S[C@]2(C(=O)NCCN3CCOCC3)CC(=O)N(C(C)C)[C@@H]2c2ccc(CO)cc2I)cc1	3.66 (inactive)	0.11	7.56 (inactive)	0.308 (inactive)	0.651 (inactive)	-0.511 (inactive)	1.86	-0.491 (inactive)	-1.24 (inactive)	1.07
COCCOC(=O)N1C(=O)[C@@]2(c3cc(C#CCNC(N)=O)ccc31)[C@H](c1ccccc1OCCO)N1[C@H](c3ccccc3)[C@H](c3ccccc3)OC(=O)[C@H]1[C@@H]2C(=O)N1CCCCCCC1	-0.583 (inactive)	0.359	1.21 (inactive)	0.696 (inactive)	0.346 (inactive)	0.238 (inactive)	-0.418	1.39 (inactive)	1.05 (inactive)	0.903
COCCOC(=O)N1C(=O)[C@@]2(c3cc(C#CC4=CCCCC4)ccc31)[C@H](c1ccc(O)cc1)N1[C@H](c3ccccc3)[C@H](c3ccccc3)OC(=O)[C@H]1[C@@H]2C(=O)N1CCc2cc(OC)c(OC)cc2C1	-0.164 (inactive)	0.0355	0.751 (inactive)	0.394 (inactive)	-6.44 (inactive)	0.0991 (inactive)	-0.294	1.48 (inactive)	1.04 (inactive)	1.03
O=C/C=C/c1ccc(-c2ccccc2)cc1	1.06 (inactive)	-0.0186	2.39 (inactive)	-0.681 (inactive)	-0.103 (inactive)	-2.17 (inactive)	1.04	0.388 (inactive)	-1.85 (inactive)	0.605
O=C1O[C@H](c2ccccc2)[C@H](c2ccccc2)N2[C@H]1[C@@H](C(=O)N1CCN(c3ncccn3)CC1)[C@]1(C(=O)Nc3ccc(C#CC4(O)CCCCCC4)cc31)[C@H]2c1ccc(O)cc1	2.51 (inactive)	0.0903	0.36 (inactive)	0.88 (inactive)	1.09 (inactive)	0.566 (inactive)	1.37	1.24 (inactive)	0.663 (inactive)	1.22
O=C1NC(=O)C2C1C=CC(C(O)c1ccc(F)cc1)N2Nc1ccc(Cl)cc1Cl (stereo not given)	-1.89 (inactive)	-0.017	3.43 (inactive)	0.615 (inactive)	-0.695 (inactive)	1.22 (inactive)	0.0765	-0.018 (inactive)	-5.68 (inactive)	-3.23
C=C(CCCC)/C(=C/C[C@@H](OC(C)=O)c1cccc(OCCO)c1)c1cc(C(=O)OC)ccc1OC	0.198 (inactive)	-0.0969	17.4 (active)	3.45 (inactive)	1.42 (inactive)	1.02 (inactive)	0.0322	-2.13 (inactive)	-1.16 (inactive)	-1.88
CC(C)[Si]1(C(C)C)OCc2cc(-c3ccc(-c4ccc(Cl)c(Cl)c4)o3)nc(-c3ccc(Oc4ccccc4)cc3)c21	-1.08 (inactive)	-0.21	1.88 (inactive)	0.352 (inactive)	0.0032 (inactive)	0.533 (inactive)	-0.203	-4.58 (inactive)	0.169 (inactive)	-1.54
COC(=O)C(CC#Cc1ccc2c(c1)[C@]1(C(=O)N2)[C@H](c2ccccc2OCCO)N2[C@H](c3ccccc3)[C@H](c3ccccc3)OC(=O)[C@H]2[C@@H]1C(=O)N1CCN(c2ncccn2)CC1)C(=O)OC	-0.577 (inactive)	-0.0984	3.02 (inactive)	1.49 (inactive)	0.928 (inactive)	0.565 (inactive)	-0.512	0.803 (inactive)	0.849 (inactive)	2.23
C=CC[C@H](OC(=O)Nc1ccc(SC)cc1)c1ccc(O)c(F)c1	-0.705 (inactive)	0.0226	23.6 (active)	4.93 (inactive)	1.45 (inactive)	0.966 (inactive)	0.49	-5.66 (inactive)	-2.66 (inactive)	-3.08
Cc1ccc(N2C(=O)c3ccccc3[C@@H](C(=O)NCCN3CCOCC3)[C@@H]2c2ccc(CO)cc2)nc1	0.279 (inactive)	-0.303	0.443 (inactive)	-0.229 (inactive)	-0.319 (inactive)	0.155 (inactive)	-0.334	0.335 (inactive)	-0.36 (inactive)	-1.86
CC1(C)OB(/C=C\CC(OC(=O)c2ccncc2)c2ccccc2)OC1(C)C (stereo not given)	-0.318 (inactive)	1.24	0.777 (inactive)	-0.854 (inactive)	-0.66 (inactive)	-0.678 (inactive)	-0.119	-2.45 (inactive)	0.637 (inactive)	-5.03
C=CC[C@]12N=C(c3ccc(OCCCO)cc3)O[C@H]1c1ccccc1N(CCC)C2=O	-0.0423 (inactive)	1.26	32.8 (active)	33.1 (active)	2.98 (inactive)	4.84 (inactive)	0.204	-2.03 (inactive)	0.00147 (inactive)	-1.71
COc1cc2c(cc1O)C(C)N(Cc1sc3ccccc3c1Cl)CC2 (stereo not given)	0.268 (inactive)	-0.145	4.05 (inactive)	2.4 (inactive)	0.334 (inactive)	1.85 (inactive)	-0.43	-3.7 (inactive)	-2.3 (inactive)	-3.2
O=C1N(Cc2ccccc2)c2ccccc2C[C@@]12N=C(c1ccc(OCCCO)cc1)O[C@H]2c1ccccc1	-1.12 (inactive)	0.383	10.8 (active)	2.67 (inactive)	3.39 (inactive)	1.03 (inactive)	0.075	1.92 (inactive)	0.112 (inactive)	-1.67
CCCNC(=O)[C@@]1(Sc2ccc(C)cc2)CC(=O)N(Cc2cc(C(F)(F)F)cc(C(F)(F)F)c2)[C@@H]1c1ccc(CO)cc1	1.63 (inactive)	-0.193	2.74 (inactive)	0.285 (inactive)	0.25 (inactive)	-1.15 (inactive)	2.9	0.584 (inactive)	-0.589 (inactive)	0.207
COCCCNC(=O)[C@@]1(c2ccc([N+](=O)[O-])cc2)CC(=O)N(C2CCCCC2)[C@@H]1c1ccc(CO)cc1I	0.725 (inactive)	-0.208	12.6 (active)	1.35 (inactive)	3.44 (inactive)	1.11 (inactive)	0.107	1.78 (inactive)	0.381 (inactive)	2.07
COC(=O)[C@@]1(Cc2ccc(F)cc2)[C@H]2c3cc(C(=O)N4CCCC4)n(CCSCCO)c3C[C@H]2CN1C(=O)c1ccccc1	-0.683 (inactive)	0.433	1.37 (inactive)	0.367 (inactive)	0.189 (inactive)	0.618 (inactive)	0.332	0.639 (inactive)	-0.179 (inactive)	-0.345
C=C(CCCC)C(=O)CC[C@H](OC(=O)c1ccccc1-c1ccccc1C(=O)O)c1cccc(OCCO)c1	-0.497 (inactive)	-0.147	8.46 (active)	1.77 (inactive)	1.97 (inactive)	0.478 (inactive)	-0.363	0.976 (inactive)	-0.462 (inactive)	-1.74
COCCOC(=O)N1C(=O)[C@@]2(c3cc(C#CCNC(N)=O)ccc31)[C@H](C(=O)Nc1nc3ccccc3s1)[C@H]1C(=O)O[C@H](c3ccccc3)[C@H](c3ccccc3)N1[C@@H]2c1ccc(O)cc1	-0.614 (inactive)	0.317	1.1 (inactive)	0.476 (inactive)	-0.385 (inactive)	1.05 (inactive)	0.637	0.95 (inactive)	-1.12 (inactive)	0.142
CC[C@@H]1C=C(C(=O)O)[C@H](c2cccc(Cl)c2)N1S(=O)(=O)c1ccc(C)cc1	-1.23 (inactive)	0.0043	0.522 (inactive)	0.229 (inactive)	-0.0699 (inactive)	0.29 (inactive)	-0.861	0.416 (inactive)	0.185 (inactive)	0.272
CC(C)c1ccc(NN2C(C(O)C3=C[C@H]4C[C@@H](C3)C4(C)C)C=CC3C(=O)N(c4ccccc4)C(=O)C32)cc1 (stereo not given in full)	-0.736 (inactive)	0.587	1.8 (inactive)	1.13 (inactive)	0.0675 (inactive)	1.37 (inactive)	-0.578	-0.843 (inactive)	-3.08 (inactive)	-1.62
O=C1O[C@H](c2ccccc2)[C@H](c2ccccc2)N2[C@H]1[C@@H](C(=O)N1CCCCCCC1)[C@]1(C(=O)Nc3ccc(C#CCCO)cc31)[C@H]2c1ccc(O)cc1	1.48 (inactive)	3.06	1.01 (inactive)	-0.0898 (inactive)	0.0261 (inactive)	0.295 (inactive)	0.0374	1.28 (inactive)	0.892 (inactive)	1.38
COC(=O)c1c2oc(c1C(=O)OC)C(=O)N[C@H](Cc1ccccc1)Cn1cc(nn1)C1(CCCCC1)NC(=O)N[C@H](CO)CC2	2.53 (inactive)	-0.104	0.96 (inactive)	0.166 (inactive)	0.789 (inactive)	0.286 (inactive)	0.274	-0.0295 (inactive)	1.77 (inactive)	0.431
COc1ccc([Si](C)(C)[C@H]2[C@H](CC(=O)N3CCC[C@H]3CO)O[C@@]3(C(=O)N(Cc4cccc(N5CCCCC5=O)c4)c4ccccc43)[C@@H]2C)cc1	0.499 (inactive)	0.0799	4.11 (inactive)	0.57 (inactive)	0.318 (inactive)	0.525 (inactive)	-0.438	1.45 (inactive)	1.44 (inactive)	4.92
CC(C)(C)OC(=O)CC[C@@]1(C(N)=O)N=C(c2ccc(OCCCO)cc2)O[C@@H]1c1ccccc1CN=[N+]=[N-]	-0.216 (inactive)	0.997	23.4 (active)	5.68 (inactive)	-1.49 (inactive)	0.739 (inactive)	0.0301	1.11 (inactive)	1.09 (inactive)	0.369
